Reference: PubChem BioAssay (NCI)
The panel holds about 79,000 compounds, 15% with a hit somewhere; the sample as a whole holds those more often. Calls of active or inactive are those of the source. No stated cut-off is given here; in the data, active means growth inhibition above about 70%; inactive means the rest. Where a SMILES comes first, the peptide text is derived from it. The star is where a group is joined. Cbz = O=C(OCc1ccccc1)*

Columns and labels:
[1] = NCI Yeast Anticancer Drug Screen. Data for the rad50 strain (AID 155);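 further: 0% = growth of vehicle-only cultures of the same strain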; conditions: S. cerevisiae rad50 strain growth inhibition; at 50.0 µM; hits give high values
Summary of the method: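 Genetically altered yeast (DNA repair pathway); compound treatment; growth inhibition vs vehicle ctrl.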

[2] = NCI Yeast Anticancer Drug Screen. Data for the mec2-1 strain (AID 157); conditions: S. cerevisiae mec2-1 strain, at 50.0 µM, hits give high values
Summary of the method: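 Using mec2-1 yeast: add compound, measure growth, express inhibition versus vehicle-treated cultures.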

[3] = NCI Yeast Anticancer Drug Screen. Data for the sgs1 mgt1 strain (AID 161);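 further: 0% = growth of cultures given vehicle only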; conditions: S. cerevisiae sgs1 mgt1 strain, at 50.0 µM, hits give high values
Summary of the method: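 Compounds are added to genetically altered yeast, and growth is compared with cultures given vehicle alone to give percent inhibition.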

[4] = NCI Yeast Anticancer Drug Screen. Data for the cln2 rad14 strain (AID 165);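 further: 0% = growth equal to vehicle treated cultures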; conditions: S. cerevisiae cln2 rad14 strain, at 50.0 µM, hits give high values
Summary of the method: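 Yeast strain cln2 rad14, bearing defects in cell cycle control and DNA repair, serves as the test system; values reflect growth inhibition compared with vehicle.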

[5] = NCI Yeast Anticancer Drug Screen. Data for the bub3 strain (AID 167); conditions: S. cerevisiae bub3 mutant strain, at 50.0 µM, hits give high values
Summary of the method: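 Yeast carrying a defined mutation is treated with each compound, and growth is compared with that of vehicle-exposed cells to give inhibition.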

[6] = NCI Yeast Anticancer Drug Screen. Data for the mlh1 rad18 strain (AID 175); conditions: S. cerevisiae mlh1 rad18 strain growth inhibition; at 50.0 µM; hits give high values
Summary of the method: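 Steps: expose repair-defective yeast to compound; measure growth; express inhibition against vehicle-treated controls.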

Measured: growth inhibition

CCOc1ccc(NC(=S)NC=C(C(N)=O)C(N)=O)cc1
inactive: [1] -47.3% | [2] -41.3% | [3] -10.7% | [4] 19.2% | [5] 3.9% | [6] -22.6%

COc1ccc(S(=O)(=O)/N=C(/C2CC3=CCC4C5CCC(=O)C5(C)CC(=O)C4C3(C)C2)N2CCCC2)cc1 (configuration not stated)
inactive: [1] 5.75% | [2] 4.9% | [3] 1.85% | [4] -11.6% | [5] -1.35% | [6] -18%

Cn1c(=O)c2conc2n(-c2ccc(Cl)cc2)c1=O
inactive: [1] 11.2% | [2] -0.1% | [3] -12.2% | [4] -19.9% | [5] 2.55% | [6] -3.25%

CC(C)(C)c1ccc(OCCCCl)c(CCl)c1
inactive: [1] 23.4% | [2] 2.75% | [3] 10.1% | [4] 7.65% | [5] 52% | [6] 12.6%

Nc1ccc2c(c1)C(=O)c1c(F)c(F)c(F)c(F)c1-2
inactive: [1] 16.6% | [2] -0.9% | [3] -10.7% | [4] -13.2% | [5] 4.85% | [6] 11.9%

CC(=O)OCC1OC(OC(C)=O)C(N)C(OC(C)=O)C1OC(C)=O (configuration not stated)
inactive: [1] 2.15% | [2] 11.8% | [3] 11.9% | [4] 9.05% | [5] -15.9% | [6] 19.4%

CC(=O)Oc1cc2c(cc1Cc1ccc3c(c1)OCO3)OCO2
inactive: [1] -18.6% | [2] -17.2% | [3] -7% | [4] -6.2% | [5] 15.9% | [6] -14.5%

CCCCCCCCCCCCCC(=O)N(CCCCCCCCC)CC(O)C(O)C(OC1OC(CO)C(O)C(O)C1O)C(O)CO (configuration not stated)
inactive: [1] -13.8% | [2] -41.4% | [3] -17.4% | [4] -28.4% | [5] -49.1% | [6] -56.5%

CC(C)/C=C(\C#N)C(=O)O
inactive: [1] -3.2% | [2] -13.5% | [3] -1.2% | [4] -0.8% | [5] -2.65% | [6] 1.3%

COC(=O)CCCCCCCCC(C)C(C)=O (configuration not stated)
inactive: [1] -34.8% | [2] -29.8% | [3] -16.4% | [4] -12.5% | [5] -45.3% | [6] -32.5%

O=C1C2C3C=CC(C2C(=O)N1COP(=O)(O)O)C1C2C(=O)N(COP(=O)(O)O)C(=O)C2C31 (configuration not stated)
inactive: [1] 2.1% | [2] 0.3% | [3] 0.95% | [4] 19.1% | [5] -11.2% | [6] -14.1%

COc1ccc(N2NC(c3ccccc3)(c3ccccc3)C(C)C2=O)cc1 (configuration not stated)
inactive: [1] 48.2% | [2] 17.1% | [3] 40.4% | [4] 5.2% | [5] 51.2% | [6] 40.1%

O=C1c2ccc([N+](=O)[O-])cc2C(=O)N1CC(F)(F)F
inactive: [1] -0.9% | [2] 8.35% | [3] 10.6% | [4] 14.8% | [5] -3% | [6] 3.8%

O=CC(=O)c1ccc(F)cc1
inactive: [1] -20.2% | [2] -10% | [3] -0.15% | [4] -15.2% | [5] -8.55% | [6] 2%

CCCC(=O)Oc1ccc(Br)cc1
inactive: [1] 6.6% | [2] -22.4% | [3] -5.25% | [4] 12.8% | [5] -17.9% | [6] 20.9%

COC(=O)c1ccc(C(=O)O)cc1
inactive: [1] 5.35% | [2] -2.65% | [3] -8.15% | [4] -6.55% | [5] 0.65% | [6] -6.5%

CC(C)C(CN)(C(C)C)C(C)C
inactive: [1] 2.35% | [2] 9.65% | [3] -8.65% | [4] 8.55% | [5] 5.3% | [6] -8.6%

Cc1[nH]c2ccc(C(=O)NN)cc2c1CC(=O)NN
inactive: [1] 12.2% | [2] 8.45% | [3] 14.8% | [4] -23.1% | [5] 6.55% | [6] 25.1%

CCCCCCCOCC(=O)O
inactive: [1] 10% | [2] -5.8% | [3] 3.6% | [4] -30.2% | [5] 1.25% | [6] 17.6%

CSc1ccc(NC(=O)Nc2cccc(C)c2C)cc1
inactive: [1] 1.75% | [2] 27.1% | [3] 27.8% | [4] -7.2% | [5] 27.6% | [6] 15.3%

CC(=O)OC[C@@H](COC(=O)/C=C/c1ccc(O)cc1)OC1OC(CO)C(O)C(O)C1O (some centres not stated)
inactive: [1] -1.45% | [2] -37.2% | [3] -21.8% | [4] 1.7% | [5] -17.1% | [6] -1.8%

Cc1cc(-c2ccccc2)[nH]c1-c1nccc2ccccc12
inactive: [1] 4.1% | [2] 8% | [3] 0.8% | [4] 24% | [5] -4.5% | [6] 4.7%

NC(=O)NC(=O)N/N=C/c1ccccc1
inactive: [1] 23.2% | [2] 2.4% | [3] 2.8% | [4] 4.15% | [5] 7.6% | [6] 14.9%

CCN(CC)C(=O)C1CCN(CCC(=O)Nc2ccccc2)CC1
inactive: [1] 8.4% | [2] -7.6% | [3] 12.9% | [4] -16.1% | [5] 5.15% | [6] 7.15%

O=C1c2ccccc2C(=O)N1/N=C/c1ccc([N+](=O)[O-])cc1
inactive: [1] -4.4% | [2] -17% | [3] -16.3% | [4] -11.5% | [5] -13.9% | [6] -22.5%

CC(NC(=O)OCc1ccccc1)C(=O)NC(CO)C(N)=O (stereo not drawn) (Cbz-Ala-Ser-NH2; configuration not given here)
inactive: [1] 6.15% | [2] -6.5% | [3] -0.25% | [4] 19.2% | [5] 5.95% | [6] 8.1%

CCOC(=O)C(Cc1c[nH]c2ccccc12)NCCN (configuration not stated)
inactive: [1] -4.85% | [2] 4.8% | [3] -1.45% | [4] -9.95% | [5] -7.25% | [6] -3.8%

COc1ccc(OC)c(Cc2ccc(NC(C)=O)cc2)c1
inactive: [1] 4.75% | [2] -2.15% | [3] 3.3% | [4] -38.2% | [5] -0.75% | [6] -2.65%

COc1ccc(C2=NCCO2)cc1N
inactive: [1] 3.6% | [2] 0.45% | [3] -13.7% | [4] -5.5% | [5] 4.35% | [6] 11.4%

c1ccc(NCNC2Nc3ccccc3N2)cc1
inactive: [1] -25.9% | [2] -13.2% | [3] 12.3% | [4] -3.35% | [5] -20.6% | [6] 11.6%

Cc1cccc(C(=O)NNC(=O)c2ccc3ccccc3c2)c1
inactive: [1] -60.3% | [2] -49.7% | [3] -23.9% | [4] -3.6% | [5] -28.9% | [6] -33.2%

N#C/C(=C\c1cccs1)C(N)=S
inactive: [1] 6.85% | [2] -18.6% | [3] -6.45% | [4] -31.2% | [5] -9.1% | [6] 1.65%

CCNc1nc2c(N)ncnc2n1C1OC(CO)C(O)C1O (configuration not stated)
inactive: [1] 12.8% | [2] -8.4% | [3] 6.45% | [4] -3.35% | [5] -0.1% | [6] -6.6%

CC1CC(OC(=O)c2ccccc2)CCC1=O (configuration not stated)
inactive: [1] -5.6% | [2] -2.85% | [3] -7.65% | [4] 14.5% | [5] 15.6% | [6] -7.8%

CCN(CC)CCN1C(=O)C2C3C=CC(C3)C2C1=O (configuration not stated)
inactive: [1] -15.1% | [2] -15.4% | [3] 3.25% | [4] -14.9% | [5] -3.25% | [6] -14.9%

Cc1nn(-c2ccc(Cl)cc2)c2c1c(=O)[nH]c1ccccc12
inactive: [1] 6% | [2] -3.45% | [3] 1% | [4] -24.6% | [5] -2.05% | [6] -5.05%

O=c1cc(-c2ccccc2)[nH]c2ccc(N3CCOCC3)cc12
inactive: [1] -37.7% | [2] 0.25% | [3] -41.6% | [4] -18.9% | [5] -15.8% | [6] -31.4%
